Results from PubChem BioAssay (NCATS).
Inconclusive results are not listed. Entries that show only a call come without a potency. Calls of active or inactive are those of the source. Calls follow the shape of the dose curve; as a rule, active = well fitted inhibition curve with a large enough effect; inconclusive = small, poorly fitted or top-dose-only effect; inactive = flat fitted curve, though single readings scatter.

Key:
[1] = biological target: Glutathione peroxidase 1 (Homo sapiens) (UniProt P07203); assay: Primary qHTS Assay for Inhibitors of Recombinant Selenoprotein Glutathione Peroxidase 1 (GPX1) (AID 1845191); details: recombinant GPX1, GR-coupled NADPH fluorescence, 15 min; series mostly up to 48.8 µM
Glutathione peroxidase 1 (Homo sapiens), sequence (P07203 whole entry, looked up): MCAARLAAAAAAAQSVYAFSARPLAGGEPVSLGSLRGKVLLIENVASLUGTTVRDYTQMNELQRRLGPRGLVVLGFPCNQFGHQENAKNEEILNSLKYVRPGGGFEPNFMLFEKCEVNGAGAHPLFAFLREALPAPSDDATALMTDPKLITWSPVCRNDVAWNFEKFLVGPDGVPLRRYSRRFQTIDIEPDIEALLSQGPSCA
In short: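 Recombinant GPX1 (10 nM final) was preincubated with compound for 30 min at room temperature, then reacted with 1 mM GSH, 0.5 mM CHP, 0.5 mM NADPH and 100 nM glutathione reductase; NADPH fluorescence (340/450 nm) was read at 0 and 15 min.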

[2] = biological target: Phospholipid hydroperoxide glutathione peroxidase GPX4 (Homo sapiens) (UniProt P36969); assay: Primary qHTS Assay for Inhibitors of Recombinant Selenoprotein Glutathione Peroxidase 4 (GPX4) (AID 1845192); details: recombinant GPX4, GR-coupled NADPH fluorescence, 15 min; series mostly up to 50 µM
Phospholipid hydroperoxide glutathione peroxidase GPX4 (Homo sapiens), sequence (P36969 whole entry, looked up): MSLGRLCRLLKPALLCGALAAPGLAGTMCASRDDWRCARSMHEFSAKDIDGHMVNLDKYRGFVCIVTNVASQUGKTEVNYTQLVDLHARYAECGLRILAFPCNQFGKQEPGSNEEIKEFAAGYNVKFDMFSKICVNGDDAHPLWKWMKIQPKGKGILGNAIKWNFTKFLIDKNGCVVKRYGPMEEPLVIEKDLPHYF
In short: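 GR-coupled readout: 100 nM GR, 1 mM GSH, 0.5 mM NADPH; NADPH fluorescence (ex 340/em 450 nm) read at t=0 and after 15 min RT. GPX4 200 nM, preincubated 30 min with compound; substrate 0.5 mM CHP.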
Also: nearly all actives have a fitted effect of over 65% in size.
Potency is read from the fitted curve at half-maximal effect.

| SMILES | Potency [1] | Potency [2] |
| --- | --- | --- |
| O=C1NC(=O)c2cc(Nc3ccccc3)c(Nc3ccccc3)cc21 | inactive | inactive |
| CSC(N)=NCCC[C@H](N)C(=O)O | inactive | inactive |
| O=c1[nH]ccc2c(O)cccc12 | inactive | inactive |
| C=CCN1CCc2c(cc(O)c(O)c2Br)[C@@H](c2ccccc2)C1 | inactive | inactive |
| COc1ccc2c(c1)c(CC(=O)O)c(C)n2C(=O)c1ccccc1 | inactive | inactive |
| COc1cc(CNC(=O)CCCCCCC(C)C)ccc1O | inactive | inactive |
| C[C@H]1CC2C3CCC4=CC(=O)C=C[C@]4(C)[C@@]3(Cl)[C@@H](O)C[C@]2(C)[C@@]1(O)C(=O)CO (some centres not stated) | inactive | inactive |
| CC1CCN=C(N)S1 (configuration not stated) | inactive | inactive |
| OCC1NCC(O)C(O)C1O (configuration not stated) | inactive | inactive |
| C[C@@H](NCCc1ccc(O)cc1)[C@@H](O)c1ccc(O)cc1 | inactive | inactive |
| NC1(C(=O)O)CC1 | inactive | inactive |
| Nc1nc2c(nc(Br)n2C2OC3COP(=O)(O)O[C@@H]3C2O)c(=O)[nH]1 (some centres not stated) | inactive | inactive |
| Nc1ccc2c3c(cccc13)C(=O)NC2=O | inactive | inactive |
| Nc1nc2ccc(Cl)cc2c2nc(-c3ccco3)nn12 | inactive | inactive |
| C[N+](C)(C)CC=O | inactive | inactive |
| NC(=O)CC[C@H](N)C(=O)O | inactive | inactive |
| O=[N+]([O-])c1cccc2c(Br)[nH]nc12 | inactive | inactive |
| CNC(=O)c1cc2c(cn1)[nH]c1ccccc12 | inactive | inactive |
| Oc1cc2c(cc1O)C(c1ccccc1)CNCC2 (configuration not stated) | inactive | inactive |
| C=CCN1CCc2cc(O)c(O)cc2C(c2ccccc2)C1 (configuration not stated) | inactive | inactive |
| O=C(O)C1CN(CCCP(=O)(O)O)CCN1 (configuration not stated) | inactive | inactive |
| c1ccc2nc(C3=NCCN3)ccc2c1 | inactive | inactive |
| O=C(O)c1ccccc1Nc1cccc(OCc2ccc3ccccc3n2)c1 | inactive | inactive |
| c1ccc2c(c1)CC(N1CCN(c3cccc4c3OCCO4)CC1)C2 | inactive | inactive |

| SMILES | Potency [1] | Potency [2] |
| --- | --- | --- |
| N#Cc1cc([N+](=O)[O-])c2sc(C(N)=O)[n+]([O-])c2c1 | inactive | inactive |
| CCCc1c(OCCCOc2ccc(OCC(=O)O)cc2)ccc(C(C)=O)c1O | inactive | inactive |
| CNCCNS(=O)(=O)c1cccc2cnccc12 | inactive | inactive |
| COc1ccccc1N1CCN(CCN(C(=O)c2ccc(F)cc2)c2ccccn2)CC1 | inactive | inactive |
| Cc1cccc(C2CN(C)CCc3c2cc(O)c(O)c3Cl)c1 (configuration not stated) | inactive | inactive |
| CCCCCCCCCCC/C=C\C(C)(C)/C=C\CCCC(=O)O | inactive | inactive |
| CCCCCC(O)CCCC(=O)O (configuration not stated) | inactive | inactive |
| CCSC(=N)N | inactive | inactive |
| COCc1nc2c([nH]1)c(=O)n(C)c(=O)n2CC(C)C | inactive | inactive |
| CN(CC[C@@H](Oc1ccc(C(F)(F)F)cc1)c1ccccc1)CC(=O)O | inactive | inactive |
| N[C@@H](CCCC(=O)O)C(=O)O | inactive | inactive |
| CCCn1c(=O)c2c(ncn2C)n(CCC)c1=O | inactive | inactive |
| C[C@H](NC(=O)/C(C#N)=C/c1ccc(O)c(O)c1)c1ccccc1 | inactive | inactive |
| O=S(=O)(c1cccc2c(Cl)cccc12)N1CCCNCC1 | inactive | inactive |
| NC(Cc1cccc(-c2ccccc2CP(=O)(O)O)c1)C(=O)O (configuration not stated) | inactive | inactive |
| CCN(CC)CCCCCCCCOC(=O)c1cc(OC)c(OC)c(OC)c1 | inactive | inactive |
| NC/C=C\C(=O)O | inactive | inactive |
| CC(=O)SC1CC2=CC(=O)CC[C@]2(C)C2CC[C@@]3(C)C(CC[C@@]34CCC(=O)O4)C12 (some centres not stated) | inactive | inactive |
| NCCCCN | inactive | inactive |
| C=C(C)C1CC=C(C(=O)O)CC1 (configuration not stated) | inactive | inactive |
| N[C@H]1CONC1=O | inactive | inactive |
| CN1CCCC1CCOC(C)(c1ccccc1)c1ccc(Cl)cc1 (configuration not stated) | inactive | inactive |
| CN[C@H](CC(=O)O)C(=O)O | inactive | inactive |
| O=C(N[C@@H](Cc1ccccc1)C(=O)CCl)OCc1ccccc1 | inactive | inactive |

| SMILES | Potency [1] | Potency [2] |
| --- | --- | --- |
| COC(=O)[C@H](NC(=O)c1cc(-c2ccccc2)nc2ccccc12)c1ccccc1 | inactive | inactive |
| Cn1c(=O)c2[nH]c(-c3ccc(S(=O)(=O)O)cc3)nc2n(C)c1=O | 10 µM (active) | 11.2 µM (active) |
| N=S(=O)(O)Cc1noc2ccccc12 | inactive | inactive |
| CCCCOc1cc(CC2CNC(=O)N2)ccc1OC (configuration not stated) | inactive | inactive |
| CCCC[C@@]1(C2CCCC2)Cc2cc(OCC(=O)O)c(Cl)c(Cl)c2C1=O | inactive | inactive |
| C/C(=C\c1ccc(C(=O)O)cc1)c1ccc2c(c1)C(C)(C)CCC2(C)C | inactive | inactive |
| NC1C=CC=C(C(=O)O)C1 (configuration not stated) | inactive | inactive |
| COc1cccc(OC)c1OCCNCC1CSc2ccccc2O1 (configuration not stated) | inactive | inactive |
| CN(C)S(=O)(=O)c1ccc2c(c1)/C(=C/c1cc3c([nH]1)CCCC3)C(=O)N2 | inactive | inactive |
| CC(C)NCC(O)COc1ccc(CC(N)=O)cc1 (configuration not stated) | inactive | inactive |
| Nc1ncnc2c1nc(Sc1ccc(Cl)cc1)n2[C@H]1OC2COP(=O)(O)O[C@@H]2C1O (some centres not stated) | inactive | inactive |
| N=C(N)c1ccc(OCCCCCOc2ccc(C(=N)N)cc2)cc1 (tested in a mixture with another compound) | inactive | inactive |
| O=C(O)/C=C/c1cnc[nH]1 | inactive | inactive |
| COc1ccc(CCN(C)CCc2ccc(OC)c(OC)c2)cc1OC | inactive | inactive |
| CNc1cc(NS(=O)(=O)c2ccc(N)cc2)nc(NC)n1 | inactive | inactive |
| O=C(O)C1CCCNC1 (configuration not stated) | inactive | inactive |
| COC(=O)C(C)(N)Cc1ccc(O)cc1 (configuration not stated) | inactive | inactive |
| N=C(N)SCCc1cnc[nH]1 | inactive | inactive |
| NCC(O)C1CCCCCCC1 (configuration not stated) | inactive | inactive |
| OC[C@H]1NC[C@@H](O)[C@@H]1O | inactive | inactive |
| CCCCCCN(CCCCCC)C(=O)Cc1c(-c2ccc(F)cc2)[nH]c2ccccc12 | inactive | inactive |
| O=[N+]([O-])c1cccc2cn[nH]c12 | inactive | inactive |
| N[C@H](C(=O)O)[C@H](O)C(=O)O | inactive | inactive |
